# Results from PubChem BioAssay.
# The source made the active and inactive calls.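 The calls were made as follows: active = visually confirmed hit in the image check and inhibition above 20%; inconclusive = visually confirmed hit but inhibition not above 20%; inactive = no visual hit in the image check.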
# Assay: endothelial E-selectin expression blockers – imaging, HUVEC, immunofluorescence, MLSMR starter and 10KST1 sets, primary screen (AID 487);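 as to inhibition: signal is fraction of cell area covered by stained E-selectin grains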;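 as to nuclei count: 100% = median nuclei count of all wells on the same plate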
# Settings: HUVEC TNFalpha-induced E-selectin immunofluorescence imaging, at 2 µM; inhibition: stronger effect = higher value; nuclei count: measured here: cell number, toxicity
Compound,inhibition,nuclei count
CCOCC(=O)Nc1ccc(S(=O)(=O)N2CCOCC2)cc1,-6.7% (inactive),73.9%
Cc1cc(NS(=O)(=O)c2ccc(NC(=O)COc3ccc(Cl)cc3)cc2)no1,-54.3% (inactive),122%
COc1ccc(C2C(C(C)=O)=C(C)N=c3s/c(=C/c4ccc5c(c4)OCO5)c(=O)n32)cc1 (centres undefined),-0.5% (inactive),116%
CCOc1ccc(OCC)c(NS(=O)(=O)c2ccc3c(c2)n(C)c(=O)c(=O)n3C)c1,-27.6% (inactive),107%
COCCn1nnnc1C(c1ccc(OC)cc1)N1CCN(c2ccccc2F)CC1 (centres undefined),-30.1% (inactive),104%
CCOC(=O)Nc1ccc2c(CN3C(=O)NC4(CCCC4)C3=O)cc(=O)oc2c1,-149% (inactive),153%
CCc1ccc(C2CC(c3cccc(OC)c3)n3nc(N)nc3N2)cc1 (centres undefined),-40.1% (inactive),104%
CCOC(=O)N1CCC(NC(=O)CCC(=O)N2CC(C)Oc3ccc(Cl)cc32)CC1 (centres undefined),13.6% (inactive),89%
COc1cccc(C2CC(c3ccc(C)cc3)Nc3nc(N)nn32)c1 (centres undefined),28% (inactive),101%
CC1=C/C(=C/N(C)c2ccccc2)C(=O)S1,31.4% (inactive),88.1%
CCCN(CCC)C(=O)C1CCN(c2cc(C)nc3c(-c4ccc(OC)c(OC)c4)c(C)nn23)CC1,-68.7% (inactive),124%
CSc1nc2ccc(S(=O)(=O)N3CCOCC3)cc2s1,-22% (inactive),129%
O=C(CSc1ncn[nH]1)c1ccco1,13.2% (inactive),119%
CCNc1ccc2c(Cl)cc(=O)oc2c1,-6.6% (inactive),98.3%
Cn1c(N2CCC(C(N)=O)CC2)nc2c1c(=O)n(Cc1ccc(Br)cc1)c(=O)n2C,24.2% (inactive),95.1%
COCCOC(=O)C1=C(C)OC(N)=C(C#N)C1c1ccc2c(c1)OCO2 (centres undefined),-87.8% (inactive),110%
COc1ccc(S(=O)(=O)N(CCN2CCOCC2)Cc2cc(OC)ccc2OC)cc1,-100% (inactive),113%
COC(=O)c1nc(N)sc1-c1ccccc1,4.8% (inactive),101%
CC(C)C(c1nnnn1C1CCCC1)N1CCN(C(=O)c2ccco2)CC1 (centres undefined),-101% (inactive),115%

Compound,inhibition,nuclei count
O=C(Nc1ccccc1-c1nc2ccccc2o1)c1ccc2c(c1)OCCO2,48.6% (inactive),87.4%
N#Cc1nc(COc2ccccc2Cl)oc1N1CCCCCC1,17.1% (inactive),102%
Cn1c(C(=O)NCCCN2CCN(c3ccc(F)cc3)CC2)cc2c(=O)n(C)c3ccccc3c21,-73.4% (inactive),118%
Cc1[nH]c(=O)[nH]c(=O)c1S(=O)(=O)N1CCCC(C(=O)NCc2ccco2)C1 (centres undefined),-48.3% (inactive),106%
COc1ccc(C(=O)CSc2nc(C)cc(=O)[nH]2)cc1,43.1% (inactive),98.7%
Nc1nc(N2CCN(C/C=C/c3ccccc3)CC2)nc2ccccc12,-58.8% (inactive),139%
COc1ccc(OC)c(C(=O)c2ccc(C(=O)O)cc2)c1,-71.4% (inactive),110%
CCOC(=O)N1CCN(C(=O)c2ccc(CS(=O)(=O)c3ccc(OC)cc3)o2)CC1,8.5% (inactive),133%
CN1C(=O)C(O)(CC(=O)c2ccc3c(c2)OCO3)c2ccccc21 (centres undefined),-11.1% (inactive),108%
O=C(COC(=O)c1cc(S(=O)(=O)N2CCOCC2)cs1)c1ccccc1,-88.5% (inactive),114%
CN1CCN(S(=O)(=O)c2ccc(NC(=O)c3ccc(F)cc3)cc2)CC1,-22.1% (inactive),85%
CCOCCCNC(=O)c1cc2sc(Cl)cc2n1CC,-80.9% (inactive),100%
O=C(Nc1ccc(O)cc1)C1CCCN1S(=O)(=O)c1ccc(F)cc1 (centres undefined),-33.3% (inactive),119%
COc1ccc(CCNc2oc(-c3ccco3)nc2C#N)cc1,35.2% (inactive),84.1%
Cc1cc(OCC(O)CN2CCN(CCO)CC2)ccc1C(C)C (centres undefined),24% (inactive),93.2%
CCOC(=O)c1c(N)nn(C(=O)C(C)C)c1-c1ccccc1,4.3% (inactive),109%
CCOC(=O)c1cccc(NC(=O)C2CCN(S(=O)(=O)c3cccs3)CC2)c1,-45.4% (inactive),128%
CCOC(=O)c1cccc(NC(=O)CSc2nc3cccnc3n2C)c1,-14.2% (inactive),105%
